Laboratory results from PubChem BioAssay AID463173 (ICCB-Longwood Screening Facility, Harvard Medical School, 2010).
Among all 52,000 compounds or so, about 1,700 (3.3%) were called active. This is one part of a sample in which actives are shown more often than they occur. Values without a mark were called inactive. Rule as the data show it: active = survival mostly below about 52% (no sharp cut-off); inactive = mostly above about 56%.

The compounds below were run on Wild type (assay: growth inhibition of S. aureus wild type versus tarO mutant, primary screen, teichoic acid synthesis inhibitors, RN4220, OD600 (AID 463173)). Conditions: S. aureus RN4220 wild type/DeltatarO growth, OD600, 18 h, hits give low values, screened at 18.75 µg/mL (by protocol).

Structure (SMILES) | survival
COc1ccc2c(c1)c(=O)c(C(=O)c1ccc(F)cc1)cn2CC(=O)Nc1ccc2c(c1)OCO2 | 91%
CC(=O)Nc1ccc(NC(=O)Cn2c(=O)ccc3cc(S(=O)(=O)N4CCC(C)CC4)ccc32)cc1 | 91%
COc1ccccc1C1c2c(-c3ccc(Cl)cc3)n[nH]c2C(=O)N1c1ccc(C)cc1 (stereo not given) | 85%
CC(C)(C)OC(=O)N1CCC(c2c(C(=O)NCc3cccc(Cl)c3)cnn2-c2ccc(F)cc2)CC1 | 78%
O=C(Nc1ccc2nc(C3CC3)n(Cc3ccccc3)c(=O)c2c1)C1CC1 | 104%
Cc1ccc(NC(=O)C(Cc2ccccc2)n2cccc2)cc1C (stereo not given) | 13% (active)
COc1ccc(-c2nc(CSCC(=O)N3CCN(c4ccccc4F)CC3)c(C)o2)cc1 | 24%
COc1cc(NC(=O)C2CCN(S(=O)(=O)c3c(C)noc3/C=C/c3ccccc3F)CC2)cc(OC)c1OC | 64%
O=C(NCc1ccc(Cl)cc1)c1cc2ccc3cccnc3c2[nH]1 | 49%
O=C(Cc1ccc(Cl)cc1)NC1CC(=O)N(c2ccc3c(c2)OCCO3)C1 (stereo not given) | 58%
Cc1sc2ncn(CC(=O)Nc3cccc(C(F)(F)F)c3)c(=O)c2c1S(=O)(=O)N1CCN(C)CC1 | 75%
CCc1ccccc1NC(=O)c1cc2sc(Cl)cc2n1CC | 90%
COc1ccc(OCCn2c(C(C)Oc3ccccc3)nc3ccccc32)cc1 (stereo not given) | 72%
Cc1ccc2cccc(NC(=O)c3ccc(-c4cc(Cl)ccc4Cl)o3)c2n1 | 71%
COc1ccccc1CNc1nc(-c2ccco2)nn1C(=O)c1cc(OC)c(OC)c(OC)c1 | 69%
CCCC(=O)NCCc1nc2ccccc2n1Cc1c(F)cccc1Cl | 66%
CCOC(=O)c1c(Nc2ccc(C)cc2)nnc(-c2ccccc2)c1-c1ccccc1 | 2% (active)
CC(C)c1ccc(NC(=O)CN2C(=O)CSc3ccc(S(=O)(=O)N4CCCC4)cc32)cc1 | 91%
Cc1oc2c(c(C)cc3oc(=O)c(CC(=O)NCCc4ccccc4)c(C)c32)c1C | 112%
Cc1ccc(Nc2ccc(N3CCN(C(=O)c4ccc([N+](=O)[O-])cc4Cl)CC3)nn2)cc1 | 129%
COc1ccc(N2CC(NC(=O)/C=C\c3ccccc3)CC2=O)cc1 (stereo not given) | 101%
CCc1ccc(-c2nc3cc(NC(=O)c4cc5ccccc5cc4OC)ccc3o2)cc1 | 14% (active)
COc1ccc2c(c1)-c1nc(NC(=O)c3ccc(C)cc3)sc1CC2 | 14% (active)
CCS(=O)(=O)N1CC(=O)N(c2cccc(C)c2C)C(C)(C(=O)NC2CCCCC2)C1 (stereo not given) | 89%
CCOc1ccc(-c2c(C)nn3c(C)c(C(=O)Nc4ccccc4C(=O)OC)cnc23)cc1OCC | -6% (active)
